Test results: PubChem BioAssay (NCI)
This is part of a sample that, as a whole, favours compounds with a hit. Of some 83,000 tested, about 20% had one in any assay.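 Cells were grown in 96-well plates and exposed to the test compound at a single concentration for 48 hours; results are reported as percent growth, with values below 10 considered active.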 Active and inactive are the calls of the source.

Legend:
Experiment in all cases: NCI-60 one-dose screen, 48 h (100 = growth as untreated, 0 = no growth, -100 = all killed)
Details in all cases: 10 µM unless noted
DU-145 prostate = tested on: DU-145 prostate
K-562 leukemia = tested on: K-562 leukemia
MALME-3M melanoma = tested on: MALME-3M melanoma
MDA-MB-231 breast = tested on: MDA-MB-231 breast
RXF 393 renal = tested on: RXF 393 renal
SF-268 CNS = tested on: SF-268 CNS
SF-295 CNS = tested on: SF-295 CNS
SF-539 CNS = tested on: SF-539 CNS
UACC-257 melanoma = tested on: UACC-257 melanoma
M14 melanoma = tested on: M14 melanoma
HCT-15 colon = tested on: HCT-15 colon
HT29 colon = tested on: HT29 colon
SNB-75 CNS = tested on: SNB-75 CNS
SNB-19 CNS = tested on: SNB-19 CNS
U251 CNS = tested on: U251 CNS
PC-3 prostate = tested on: PC-3 prostate
SK-MEL-5 melanoma = tested on: SK-MEL-5 melanoma
UACC-62 melanoma = tested on: UACC-62 melanoma
LOX IMVI melanoma = tested on: LOX IMVI melanoma
SK-MEL-28 melanoma = tested on: SK-MEL-28 melanoma

Measured: growth

CCCCCCCC[n+]1ccc2ccccc2c1
active: SK-MEL-5 melanoma -19.4%
inactive: DU-145 prostate 82.7% | K-562 leukemia 22.6% | MALME-3M melanoma 42.4% | MDA-MB-231 breast 67% | RXF 393 renal 97.4% | SF-268 CNS 80.4% | SF-295 CNS 67% | SF-539 CNS 62.6% | UACC-257 melanoma 20% | M14 melanoma 42.6% | HCT-15 colon 99.7% | HT29 colon 42.4% | SNB-75 CNS 69.4% | SNB-19 CNS 53.8% | U251 CNS 66% | PC-3 prostate 35% | UACC-62 melanoma 25.5% | LOX IMVI melanoma 63.6% | SK-MEL-28 melanoma 61.2%

C[C@]12C[C@@H](CO)[C@H](O)C[C@@H]1CC[C@@H]1[C@@H]2CC[C@]2(C)[C@@H](O)CC[C@@H]12
inactive: DU-145 prostate 106% | K-562 leukemia 74.7% | MALME-3M melanoma 90.6% | MDA-MB-231 breast 111% | RXF 393 renal 113% | SF-268 CNS 103% | SF-295 CNS 113% | SF-539 CNS 95.8% | UACC-257 melanoma 90.4% | M14 melanoma 103% | HCT-15 colon 105% | HT29 colon 84% | SNB-75 CNS 107% | SNB-19 CNS 108% | U251 CNS 96.1% | PC-3 prostate 95.1% | SK-MEL-5 melanoma 103% | UACC-62 melanoma 106% | LOX IMVI melanoma 93.8% | SK-MEL-28 melanoma 105%

CN1CCCCC1C(C)(O)c1ccccc1 (stereo not given)
inactive: DU-145 prostate 111% | K-562 leukemia 114% | MALME-3M melanoma 97.6% | MDA-MB-231 breast 112% | RXF 393 renal 116% | SF-268 CNS 101% | SF-295 CNS 96.2% | SF-539 CNS 93.6% | UACC-257 melanoma 96.5% | M14 melanoma 92.9% | HCT-15 colon 100% | HT29 colon 93.4% | SNB-75 CNS 93% | SNB-19 CNS 107% | U251 CNS 101% | PC-3 prostate 82.1% | SK-MEL-5 melanoma 104% | UACC-62 melanoma 104% | LOX IMVI melanoma 99% | SK-MEL-28 melanoma 105%

NC(=O)c1c(Br)n(C2OC(CO)C(O)C2O)c2ncnc(N)c12 (stereo not given)
active: DU-145 prostate 1.13% | K-562 leukemia 1.67% | RXF 393 renal -16.4% | UACC-257 melanoma -0.624% | M14 melanoma 2.28% | HCT-15 colon 3.75% | PC-3 prostate -10.5% | UACC-62 melanoma 8.21% | LOX IMVI melanoma 1.47% | SK-MEL-28 melanoma -4.78%
inactive: MALME-3M melanoma 13.2% | MDA-MB-231 breast 50.6% | SF-268 CNS 20.1% | SF-295 CNS 38.9% | SF-539 CNS 13.7% | HT29 colon 16.3% | SNB-75 CNS 37.5% | SNB-19 CNS 53.9% | U251 CNS 33.4% | SK-MEL-5 melanoma 50.7%

O=C1C(=Cc2cn(Cc3ccccc3)c3ccccc23)C(=O)N(Cc2ccccc2)C(=O)N1Cc1ccccc1
inactive: DU-145 prostate 110% | K-562 leukemia 81.5% | MALME-3M melanoma 105% | MDA-MB-231 breast 89.3% | RXF 393 renal 57.6% | SF-268 CNS 87.5% | SF-295 CNS 34.4% | SF-539 CNS 83.5% | UACC-257 melanoma 52.9% | M14 melanoma 104% | HCT-15 colon 85.8% | HT29 colon 111% | SNB-75 CNS 45% | SNB-19 CNS 87.1% | U251 CNS 75.7% | PC-3 prostate 90.3% | SK-MEL-5 melanoma 104% | UACC-62 melanoma 53.1% | LOX IMVI melanoma 87.2% | SK-MEL-28 melanoma 110%

COc1ccc(Nc2ccnc3cc(Cl)ccc23)cc1CN(CCCl)CCCl
active: DU-145 prostate -26.4% | K-562 leukemia 0.691% | MALME-3M melanoma -85.3% | MDA-MB-231 breast 0.96% | RXF 393 renal -72.3% | SF-268 CNS -29.3% | SF-295 CNS -24.8% | SF-539 CNS -75.8% | UACC-257 melanoma -39.1% | M14 melanoma -58.4% | HCT-15 colon -12.1% | HT29 colon 1.34% | SNB-75 CNS -10.8% | SNB-19 CNS -0.124% | U251 CNS -11% | PC-3 prostate -4.22% | SK-MEL-5 melanoma -88.4% | UACC-62 melanoma -87% | LOX IMVI melanoma -51.6% | SK-MEL-28 melanoma -38.3%

COC(=O)[C@@]1(O)C[C@H]2O[C@]1(C)n1c3ccccc3c3c4c(c5c6ccccc6n2c5c31)C(=O)NC4
active: DU-145 prostate -10.9% | K-562 leukemia 0.0974% | MALME-3M melanoma -81% | MDA-MB-231 breast -49.1% | RXF 393 renal -93.9% | SF-268 CNS -28.8% | SF-295 CNS -93.4% | SF-539 CNS -88% | UACC-257 melanoma -47.2% | M14 melanoma -67.5% | HCT-15 colon -29.3% | HT29 colon -24.6% | SNB-75 CNS -97.1% | SNB-19 CNS -27.9% | U251 CNS -67.1% | PC-3 prostate -50.3% | SK-MEL-5 melanoma -89.4% | UACC-62 melanoma -47.4% | LOX IMVI melanoma -69.2% | SK-MEL-28 melanoma -58.9%

CCCCCN(CCCCC)CC(O)c1cc(Cl)ccc1OC (stereo not given)
inactive: DU-145 prostate 40.1% | K-562 leukemia 14.8% | MALME-3M melanoma 66.9% | MDA-MB-231 breast 18.8% | RXF 393 renal 30.7% | SF-268 CNS 42.3% | SF-295 CNS 23.9% | SF-539 CNS 53.2% | UACC-257 melanoma 47.4% | M14 melanoma 23.1% | HCT-15 colon 31.3% | HT29 colon 11.8% | SNB-75 CNS 84.8% | SNB-19 CNS 56.7% | U251 CNS 38.3% | PC-3 prostate 24.5% | SK-MEL-5 melanoma 37.7% | UACC-62 melanoma 62.3% | LOX IMVI melanoma 14.5% | SK-MEL-28 melanoma 51.7%

C=CC12CCN(CC1)C(C(O)c1ccnc3ccc(OC)cc13)C2 (stereo not given)
inactive: DU-145 prostate 107% | K-562 leukemia 17.6% | MALME-3M melanoma 26.2% | MDA-MB-231 breast 51.2% | RXF 393 renal 45.9% | SF-268 CNS 83.7% | SF-295 CNS 72.3% | SF-539 CNS 89.8% | UACC-257 melanoma 52.4% | M14 melanoma 72.3% | HCT-15 colon 66.1% | HT29 colon 11.9% | SNB-75 CNS 52.7% | SNB-19 CNS 98.5% | U251 CNS 80.6% | PC-3 prostate 66% | SK-MEL-5 melanoma 53.1% | UACC-62 melanoma 92.8% | LOX IMVI melanoma 89% | SK-MEL-28 melanoma 85.1%

CCCC(=O)O[C@@H]1C[C@H]2C[C@@H](O[C@@H]3O[C@@H](C)[C@@H](O)[C@@H](O)[C@H]3OC)C[C@@H](C[C@@H](C)/C=C/C=C\C[C@@H]3O[C@@H](C[C@@H]3C)[C@@H](O)C[C@H]3C[C@@]1(O)C(=O)O3)O2
active: SF-295 CNS 7.39% | UACC-257 melanoma 9.61%
inactive: DU-145 prostate 48.8% | K-562 leukemia 21.2% | MALME-3M melanoma 64.7% | MDA-MB-231 breast 86.4% | RXF 393 renal 72.1% | SF-268 CNS 80.1% | SF-539 CNS 67.6% | M14 melanoma 69.8% | HCT-15 colon 54.3% | HT29 colon 60% | SNB-75 CNS 55.4% | SNB-19 CNS 52.4% | U251 CNS 35.6% | PC-3 prostate 33% | SK-MEL-5 melanoma 19.5% | UACC-62 melanoma 62.5% | LOX IMVI melanoma 62.5% | SK-MEL-28 melanoma 71.5%

O=C(CCl)c1ccc([N+](=O)[O-])o1
active: DU-145 prostate -30.8% | K-562 leukemia -36.7% | MALME-3M melanoma -54.6% | RXF 393 renal -48.2% | SF-268 CNS 1.57% | SF-539 CNS 2.78% | UACC-257 melanoma -49.3% | M14 melanoma -11.5% | HCT-15 colon -86.6% | HT29 colon -14.3% | U251 CNS 7.98% | PC-3 prostate -23.8% | LOX IMVI melanoma -81.8% | SK-MEL-28 melanoma -64.6%
inactive: MDA-MB-231 breast 64.6% | SF-295 CNS 92.2% | SNB-75 CNS 51.3% | SNB-19 CNS 75.4% | SK-MEL-5 melanoma 62.8% | UACC-62 melanoma 33%

CCN(CCO)C(Cc1ccccc1)c1ccccc1 (stereo not given)
inactive: DU-145 prostate 105% | K-562 leukemia 107% | MALME-3M melanoma 96.5% | MDA-MB-231 breast 101% | RXF 393 renal 106% | SF-268 CNS 101% | SF-295 CNS 95.5% | SF-539 CNS 106% | UACC-257 melanoma 114% | M14 melanoma 89% | HCT-15 colon 94.3% | HT29 colon 98.5% | SNB-75 CNS 99.8% | SNB-19 CNS 119% | U251 CNS 115% | PC-3 prostate 94.9% | SK-MEL-5 melanoma 104% | UACC-62 melanoma 107% | LOX IMVI melanoma 92.6% | SK-MEL-28 melanoma 101%

CC(=O)O[C@H]1CC[C@H]2[C@@H]3CC=C4c5nc(-c6ccccc6)sc5CC[C@]4(C)[C@H]3CC[C@]12C
inactive: DU-145 prostate 86.1% | MALME-3M melanoma 93.9% | MDA-MB-231 breast 64.2% | RXF 393 renal 79.2% | SF-268 CNS 78.9% | SF-539 CNS 13.8% | UACC-257 melanoma 64.6% | M14 melanoma 61.5% | SNB-75 CNS 91.4% | SNB-19 CNS 67.4% | U251 CNS 47.5% | PC-3 prostate 72.3% | SK-MEL-5 melanoma 59.9% | UACC-62 melanoma 50.7% | LOX IMVI melanoma 29.8% | SK-MEL-28 melanoma 90.4%
active: K-562 leukemia 8.09% | SF-295 CNS -0.49% | HCT-15 colon 9.12% | HT29 colon -31.5%

CCC1CN1CCCCN1CC1CC (stereo not given)
inactive: DU-145 prostate 108% | K-562 leukemia 114% | MALME-3M melanoma 91.6% | MDA-MB-231 breast 96.7% | RXF 393 renal 105% | SF-268 CNS 103% | SF-295 CNS 95.3% | SF-539 CNS 100% | UACC-257 melanoma 97% | M14 melanoma 98% | HCT-15 colon 88.5% | HT29 colon 98.2% | SNB-75 CNS 81.7% | SNB-19 CNS 99.3% | U251 CNS 99% | PC-3 prostate 98.5% | SK-MEL-5 melanoma 99.5% | UACC-62 melanoma 97.2% | LOX IMVI melanoma 97.7% | SK-MEL-28 melanoma 90%

CC[C@H](C)[C@H](NC(=O)c1ccccn1)C(=O)N(C)[C@H](C[C@@H](OC(C)=O)c1nc(C(=O)N[C@@H](Cc2ccccc2)C[C@H](C)C(=O)OC)cs1)C(C)C
inactive: K-562 leukemia 10.8% | MALME-3M melanoma 53.8% | MDA-MB-231 breast 15.8% | SF-268 CNS 32.3% | UACC-257 melanoma 69.8% | HCT-15 colon 13.5% | SNB-19 CNS 52.4% | U251 CNS 16.1% | PC-3 prostate 24.5% | UACC-62 melanoma 13.1% | LOX IMVI melanoma 29.1% | SK-MEL-28 melanoma 53.2%
active: DU-145 prostate 6.32% | RXF 393 renal -11.2% | SF-295 CNS 7.86% | SF-539 CNS -24% | M14 melanoma 4.96% | HT29 colon 2.48% | SNB-75 CNS 5.57% | SK-MEL-5 melanoma -22.6%
